A short description of test [1]: Quantitative High-Throughput drug screen in 47 multiple myeloma cell lines against the NCATS MIPE library collection: H1112_PLB cell viability assay (AID 1918967; further: nearly all actives have a fitted effect of over 30% in size). The procedure, abridged:
(§1)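 CellTiter-Glo ATP luminescence gave viability after 48 h compound treatment at 37C of 500 multiple myeloma cells per well. Normalisation used DMSO-only wells as 100% and media-only wells as 0% viability; primary qHTS of approved and investigational drugs.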

The nature of test [2]: Quantitative High-Throughput drug screen in 47 multiple myeloma cell lines against the NCATS MIPE library collection: Karpas25_ECACC cell viability assay (AID 1918968; further: nearly all actives have a fitted effect of over 35% in size). Put shortly:
as §1

Test [3] in a line: Quantitative High-Throughput drug screen in 47 multiple myeloma cell lines against the NCATS MIPE library collection: KMS27_JCRB cell viability assay (AID 1918970). Further: nearly all actives have a fitted effect of over 30% in size. The procedure, abridged: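 KMS27_JCRB myeloma cells, 500 per well, exposed 48 h at 37 C, 5% CO2 to MIPE 4.0 compounds. Viability from ATP by CellTiter-Glo luminescence, normalized to DMSO (100%) and medium-only (0%) wells.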

Test [4] can be described thus: Quantitative High-Throughput drug screen in 47 multiple myeloma cell lines against the NCATS MIPE library collection: KMS12PE_JCRB cell viability assay (AID 1918972). Further: nearly all actives have a fitted effect of over 30% in size. Put shortly: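 We plated 500 myeloma cells per well, pinned in MIPE 4.0 compounds, and incubated for 48 hours at 37C. ATP was then quantified with CellTiter-Glo, with DMSO and media-only wells defining 100% and 0%.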

Test [5] in a line: Quantitative High-Throughput drug screen in 47 multiple myeloma cell lines against the NCATS MIPE library collection: KMS20_JCRB cell viability assay (AID 1918973). Further: nearly all actives have a fitted effect of over 45% in size. Put shortly:
as §1

Test [6] is described as follows: Quantitative High-Throughput drug screen in 47 multiple myeloma cell lines against the NCATS MIPE library collection: KMS12BM_JCRB cell viability assay (AID 1918971). Further: nearly all actives have a fitted effect of over 35% in size. The procedure, abridged: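 Luminescent ATP measurement with CellTiter-Glo gives viability, scaled between DMSO-only wells (100%) and media-only wells (0%). Cells, 500 per well, faced library compounds for 48 hours at 37C.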

A short description of test [7]: Quantitative High-Throughput drug screen in 47 multiple myeloma cell lines against the NCATS MIPE library collection: KMS21BM_JCRB cell viability assay (AID 1918974). Conditions: ATP luminescence, 48 h; viability: at 45.8 µM (top of the series) unless noted. The procedure, abridged: as §1
Test [8] can be described thus: Quantitative High-Throughput drug screen in 47 multiple myeloma cell lines against the NCATS MIPE library collection: JJN3_DSMZ cell viability assay (AID 1918966; further: nearly all actives have a fitted effect of over 50% in size). Put shortly:
as §1

Results filed as inconclusive are left out. The source made the active and inactive calls. The call rests on the fitted dose curve; in most records, active means well fitted cell-killing curve with a large enough effect; inconclusive means small, poorly fitted or top-dose-only effect, or effect the other way; inactive means no such curve, though single readings can be large or run the other way.
Potency means the concentration at half of the fitted maximal effect.

For `Cc1ccccc1C(OCCN(C)C)c1ccccc1` (centres undefined), the Potency result in test [1], in test [2], in test [3] and in test [4] was “inactive” each time.

Consider `CNC(=O)c1ccc(N2C(=S)N(c3ccc(C#N)c(C(F)(F)F)c3)C(=O)C2(C)C)cc1F`, for which, in test [1], the Potency entry is “inactive”. For the same compound, in test [2], the Potency is 18.7 µM (active).

For `N#Cc1ccc(C(c2ccc(C#N)cc2)n2cncn2)cc1`, the Potency entry in test [4] and in test [5] was “inactive” in each case.

On to `OC(CN1CCC(Cc2ccc(F)cc2)CC1)c1ccc(Cl)cc1` (centres undefined), for which the Potency entry in test [1], in test [3], in test [6], in test [4] and in test [7] was “inactive” throughout.

For `O=C(C=Cc1ccc(/C=C/C(=O)Nc2ccc(C3=NCCN3)cc2)cc1)Nc1ccc(C2=NCCN2)cc1`, the Potency entry in test [1], in test [2], in test [3], in test [4] and in test [5] was “inactive” in each case.

Take `Nc1nc2c(ncn2COCCO)c(=O)[nH]1`: the Potency entry in test [3] and in test [5] was “inactive” each time.

On to `Nc1nccc(-c2ccc3noc(-c4ccc(Cl)cc4)c3c2)n1`, for which the Potency result in test [1] and in test [3] was “inactive” in each case.

Regarding `c1ccc(-c2nn3c(c2-c2ccnc4cc(OCCN5CCOCC5)ccc24)CCC3)nc1`, the Potency was 4.18 µM (active) in test [1] and 26.4 µM (active) in test [6]. The Potency entry in test [5] is “inactive”.

In the case of `CC(C)NCC(O)COc1ccc(COCCOC(C)C)cc1` (centres undefined), the Potency entry in test [1], in test [2] and in test [4] was “inactive” each time.

On to `NC(=O)C1CCCc2c1[nH]c1ccc(Cl)cc21` (centres undefined), for which the Potency result in test [1] and in test [2] was “inactive” throughout. Besides, the figures for the Potency in test [6] and in test [4] were 1.66 µM (active) and 14.8 µM (active), respectively.

Consider `C[C@]12CC[C@H](O)CC1=CC[C@@H]1[C@H]2CC[C@]2(C)C(c3cccnc3)=CC[C@H]12`, for which the Potency result in test [1], in test [3], in test [6], in test [4] and in test [5] was “inactive” in each case.

For the compound `O=C1[C@H](Cc2ccc(O)cc2)N2C(=O)CCN(C(=O)NCc3ccccc3)[C@H]2CN1Cc1cccc2ccccc12`, the Potency in test [8] was 7.43 µM (active); in test [6], 4.18 µM (active). Further, the Potency entry in test [4] was “inactive”.

`CC(C)(C)OC(=O)CN(Cc1ccc(Cl)cc1)Cc1ccc([N+](=O)[O-])s1`: the Potency in test [8] is 10.5 µM (active). The Potency entry in test [3], in test [4] and in test [5] was “inactive” in each case.

`CCOC(=O)N[C@@H]1CC[C@@H]2[C@@H](C1)C[C@H]1C(=O)O[C@H](C)[C@H]1[C@@H]2C=Cc1ccc(-c2cccc(F)c2)cn1`: the Potency in test [3] is 18.7 µM (active); in test [6], 20.9 µM (active); in test [4], 14.8 µM (active).

With `Cc1csc(NC(=O)c2sc3nc4c(c(C(F)(F)F)c3c2N)CCC4)n1`, the Potency result in test [1] and in test [3] was “inactive” each time. In addition, the Potency in test [6] is 16.6 µM (active).

For `CCOc1ccn(-c2ccc(F)cc2)c(=O)c1C(=O)Nc1ccc(Oc2ccnc(N)c2Cl)c(F)c1`, the Potency in test [1] is 13.2 µM (active).

On to `Cc1cccc(-c2nn(C(=S)Nc3ccccc3)cc2-c2ccnc3ccccc23)n1`, for which the results for the Potency in test [1] and in test [6] were 16.6 µM (active) and 14.8 µM (active), respectively. The Potency result in test [4] was “inactive”.

With `CC(=O)Oc1ccccc1C(=O)O`, in test [1], the Potency is 7.43 µM (active). For the same compound, the Potency result in test [3] and in test [4] was “inactive” throughout.

Turning to `CN(C(=O)c1ccc(F)cc1C(F)(F)F)C1CCN(c2nnc(-c3ccnn3C)c3ccccc23)CC1`, the Potency entry in test [6] is “inactive”. In addition, the Potency in test [5] is 10.5 µM (active).

A word on the viability: it is a read-out of living cells in per cent, often relative to untreated cells. For `C[C@H](NC(=O)Cc1cc(F)cc(F)c1)C(=O)N[C@@H]1C(=O)N(C)c2ccccc2-c2ccccc21`, the Potency in test [1] was 5.9 µM (active). Moreover, in test [6], the Potency result was “inactive”. In addition, in test [7], the viability is 138% (active).

`COc1ccc2nc(S(=O)Cc3ncc(C)c(OC)c3C)[nH]c2c1` (centres undefined): the Potency result in test [2], in test [6] and in test [5] was “inactive” each time.

On to `Cn1cc(-c2ccc3nnc(C(F)(F)c4ccc5ncccc5c4)n3n2)cn1`, for which the Potency in test [8] was 0.0264 µM (active); in test [2] it was 18.7 µM (active); in test [6], 23.5 µM (active); in test [4], 20.9 µM (active). The Potency entry in test [5] was “inactive”.

On to `Cn1c(=O)c(F)c(Nc2ccc(I)cc2F)c2c(=O)n(C[C@@H](O)CO)cnc21`, for which the Potency was 13.2 µM (active) in test [2], 18.7 µM (active) in test [4] and 0.0118 µM (active) in test [5].

`Cc1ccc(-n2nc(C(C)(C)C)cc2NC(=O)Nc2ccc(OCCN3CCOCC3)c3ccccc23)cc1`: the Potency is 1.18 µM (active) in test [1] and 1.05 µM (active) in test [2].

Turning to `CCCc1nn(C)c2c(=O)[nH]c(-c3cc(S(=O)(=O)N4CCN(C)CC4)ccc3OCC)nc12`, the Potency in test [8] is 18.7 µM (active); in test [6], 11.8 µM (active); in test [5], 18.7 µM (active). Also, the Potency result in test [4] was “inactive”.

For the compound `CC1(C)CNc2cc(NC(=O)c3cccnc3NCc3ccncc3)ccc21`, the Potency in test [2] was 2.09 µM (active); in test [4], 4.18 µM (active). Further, the Potency result in test [3] is “inactive”.

Take `CC(C)OC(=O)C1=CN(C(=O)c2ccc(F)c(F)c2)CC(C)(C)c2c1[nH]c1ccccc21`: the Potency result in test [1], in test [2] and in test [5] was “inactive” throughout.

`NC(=O)c1ccc(I)c([N+](=O)[O-])c1`: in test [1], the Potency result was “inactive”. In test [2], the Potency was 23.5 µM (active).

With `NC(=O)c1ccc(-c2nc(-c3ccc4c(c3)OCCO4)c(-c3ccccn3)[nH]2)cc1`, the Potency result in test [1] and in test [6] was “inactive” in each case.

As for `COc1ccc(C2=N[C@H](c3ccc(Cl)cc3)[C@H](c3ccc(Cl)cc3)N2C(=O)N2CCNC(=O)C2)c(OC(C)C)c1`, the Potency in test [1] was 18.7 µM (active); in test [6], 20.9 µM (active).

With `COc1ccc(CCN2CCN(CCCc3ccccc3)CC2)cc1OC`, the Potency entry in test [1] and in test [6] was “inactive” throughout. For the same compound, the Potency in test [7] is 3.32 µM (active).
